# Measured values: ChEMBL document CHEMBL1857833, “Screening and optimization of specific chemical series against human African Trypanosomiasis (HAT)”
# Several values for one entry are separate records, joined by “and”; a condition that tells them apart may be missing. Identical values can stand only once. Screen size: about 4,400 compounds; about 390 (8.9%) showed an effect of 50% or more. For the sample, strong results were picked, then their nearest neighbours and some compounds at random.
# Test system: Trypanosoma brucei
# Test: DNDI: Inhibition of Human African Trypanosomiasis, SBRI 427, in vitro at 2 ug.mL-1
# Format: functional
row,Compound,% inhibition
1,COc1ccc(-c2nc(CNCc3c(OC)cccc3OC)co2)cc1,17%
2,C(=C\c1ccccc1)/CN1CCN(Cc2coc(-c3cccc4ccccc34)n2)CC1,19%
3,Fc1ccc(-c2nc(CNC34C[C@H]5C[C@@H](C3)C[C@@H](C4)C5)co2)cc1,58%
4,CCCCN(CCCC)CCCNCc1coc(-c2ccco2)n1,20%
5,CCCC(CCC)NCc1coc(-c2ccc(OCC)cc2)n1,99%
6,CCC(NCc1coc(-c2ccc(Cl)cc2Cl)n1)c1ccccc1 (centres undefined),5% and 14%
7,Cc1ccc(C(C)C)c(Oc2cc(/C(=N/O)NCC3CCCCC3)ccn2)c1,27%
8,Fc1cccc(-c2nc(CN3CCN(c4ncccn4)CC3)co2)c1,6%
9,COC(=O)C1CCN(/C(=N\O)c2cccnc2Oc2ccccc2OC)CC1,15%
10,CSCCN/C(=N\O)c1cccnc1OCC(C)C,-5%
11,Cc1cccc(Oc2ccc(/C(=N/O)NC(C)C)cn2)c1,8%
12,CC1CCC(N/C(=N\O)c2cccnc2Oc2ccccc2OC(C)C)CC1 (centres undefined),98%
13,Cc1ccc(Oc2nc(C)ccc2/C(=N/O)N(C)C2CCCCC2)c(C)c1,18%
14,O/N=C(/c1cccnc1OC1CCC1)N1CCN(c2ccc(F)cc2)CC1,7%
15,CSc1ccc(Oc2nc(C)ccc2/C(=N/O)NCc2ccccc2C)cc1,7%
16,c1csc(-c2nc(CNCCN3CCOCC3)co2)c1,-8%
17,Cc1ccc(-c2nc(CN3CC[C@@H]4CCCC[C@@H]4C3)co2)cc1,-5%
18,O/N=C(\NCc1ccccn1)c1cccnc1Oc1cc(Cl)ccc1Cl,0%
19,CC1CC(C)CN(/C(=N\O)c2ccc(Oc3cccc4cccnc34)nc2)C1 (centres undefined),-24%
20,CCc1ccc(Oc2ccc(/C(=N/O)NCc3c(F)cccc3F)cn2)cc1,22%

row,Compound,% inhibition
1,CN(C)CCN(Cc1ccccc1)Cc1coc(-c2cccc(F)c2)n1,-25%
2,CN(Cc1coc(-c2ccc(Br)cc2)n1)Cc1ccco1,29%
3,Clc1ccccc1-c1nc(CNC(c2ccccc2)c2ccccc2)co1,6%
4,COc1ccc(-c2nc(CNCC3CCCO3)co2)cc1 (centres undefined),-10%
5,O/N=C(\NCc1c(F)cccc1F)c1cccnc1Oc1ccc(F)cc1,94%
6,CCOc1ccccc1CN/C(=N\O)c1cccnc1Oc1c(F)cccc1F,41%
7,Cc1ccc2cccc(Oc3ccc(/C(=N/O)Nc4ccc(C(C)C)cc4)cn3)c2n1,8%
8,Cc1ccc(/C(=N/O)NCc2cc(F)cc(F)c2)c(Oc2cccc(F)c2)n1,28%
9,Cc1ccc(/C(=N/O)NC2CCCC2)c(Oc2cccc(C(C)C)c2)n1,3%
10,CC(C)(C)COc1ncccc1/C(=N/O)NCC1CCCCC1,-1%
11,Cc1ccc(Oc2ccc(/C(=N/O)NC3CC3)cn2)c(C)c1,26%
12,CC(CCc1ccccc1)NCc1coc(-c2ccccc2Cl)n1 (centres undefined),8%
13,Clc1ccc(-c2nc(CNCCN3CCOCC3)co2)c(Cl)c1,0%
14,COc1ccc(Oc2ncccc2/C(=N/O)NCc2cccs2)cc1,37%
15,O/N=C(\NCc1c(F)cccc1F)c1cccnc1Oc1ccccc1,98%
16,CC(C)CN/C(=N\O)c1ccnc(Oc2ccc(Cl)cc2)c1,25%
17,CCC(CC)N/C(=N\O)c1cccnc1Oc1ccc(F)cc1,96%
18,c1cncc(CN(Cc2cccnc2)Cc2coc(-c3cccc4ccccc34)n2)c1,47%
19,Oc1ccc(-c2nc(CNC3CCCCCCCCCCC3)co2)cc1,60%
20,Cc1ccc(/C(=N/O)NC(C)C)c(Oc2ccc(F)c(F)c2)n1,4%

row,Compound,% inhibition
1,Cc1ccccc1-c1nc(CNC2CCCCCC2)co1,61%
2,CCCN(CC)Cc1coc(-c2cccc(OCC)c2)n1,20%
3,CSc1ccccc1Oc1ncccc1/C(=N/O)Nc1ccccc1,71%
4,CCOc1cccc(-c2nc(CN3CCN(c4ccccc4)CC3)co2)c1,17%
5,COc1cccc(-c2nc(CNc3ccc(C(C)=O)cc3)co2)c1,18%
6,Cc1ccc(Oc2ncccc2/C(=N/O)NC2CCC(C)CC2)c2c1CCC2 (centres undefined),100%
7,Cc1ccc(/C(N)=N/O)c(Oc2ccc(C(C)C)cc2)n1,31%
8,Cc1ccc(-c2nc(CNCc3ccc(C)o3)co2)cc1,-7%
9,CC(C)c1ccc(N/C(=N\O)c2ccnc(Oc3cccc(F)c3)c2)cc1,-2%
10,CCOc1ccccc1-c1nc(CNC2C[C@@H]3C[C@H]([C@H]2C)C3(C)C)co1 (some centres undefined),101%
11,Cc1ccc(/C(=N/O)N2CCN(c3ccc(F)cc3)CC2)c(OCc2ccccc2F)n1,7%
12,Oc1ccc(-c2nc(CNC3C[C@H]4CC[C@@H]3C4)co2)cc1 (some centres undefined),11%
13,Cc1ccc(Oc2cc(/C(=N/O)N3CCCCC3)ccn2)c2c1CCC2,19%
14,O/N=C(/c1cccnc1Oc1ccc(F)cc1Cl)N1CCCCCC1,11%
15,Cc1cccc(Oc2nc(C)ccc2/C(=N/O)NC2CCCCC2)c1,98%
16,Cc1cccc(N2CCN(Cc3coc(-c4ccc(Br)cc4)n3)CC2C)c1 (centres undefined),15%
17,CCOc1ccc(Oc2cc(/C(=N/O)NC3CCCCC3)ccn2)cc1,51%
18,CN(C)CCNCc1coc(-c2cccc3ccccc23)n1,22%
19,COc1ccccc1CN/C(=N\O)c1ccc(C)nc1OCc1cccc(F)c1,-8%
